The text below walks through data of PubChem BioAssay (NCI).

SMILES strings stand for the structures. About 83,000 compounds went through this panel and 20% of them were active in at least one assay; those are over-represented in the sample as a whole.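 How to read the values: 0–100, growth inhibition (40 = 60% inhibited); 0, no net growth; -100 to 0, cell death (-40 = 40% of starting cells died; -100 = all dead).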 Unmarked numbers belong to inactive results. The source made the active and inactive calls. Rule for the calls: active = growth percent below 10; inactive = the rest.

Some test systems named below: K-562 leukemia; MALME-3M melanoma; MDA-MB-231 breast; RXF 393 renal; SF-268 CNS; SF-295 CNS; SF-539 CNS; UACC-257 melanoma; M14 melanoma; HCT-15 colon; HT29 colon; SNB-75 CNS; SNB-19 CNS; U251 CNS; PC-3 prostate; SK-MEL-5 melanoma; UACC-62 melanoma; LOX IMVI melanoma; SK-MEL-28 melanoma; SK-MEL-2 melanoma.
What all share (test): NCI-60 one-dose screen, 48 h (100 = growth as untreated, 0 = no growth, -100 = all killed)
Conditions in all cases: 10 µM unless noted

As for `C/C(=N\N1CC(=O)NC1=O)c1ccc([N+](=O)[O-])o1`, the growth in the experiment on K-562 leukemia was 90.6%; in the experiment with MALME-3M melanoma, 114%; with MDA-MB-231 breast, 106%; in the experiment on RXF 393 renal, 128%; in the experiment on SF-268 CNS it was 84.7%; in the experiment with SF-295 CNS, 104%. Besides, the growth in the experiment on SF-539 CNS is 108%; in the experiment with UACC-257 melanoma, 81.9%; in the experiment with M14 melanoma, 103%; with HCT-15 colon, 115%; in the experiment with HT29 colon, 102%; with SNB-75 CNS it was 96.4%. Moreover, the growth is 99.3% in the experiment with SNB-19 CNS; 102% in the experiment with U251 CNS; 93.8% with PC-3 prostate; 93.4% in the experiment on SK-MEL-5 melanoma; 83.2% in the experiment on UACC-62 melanoma; 67.5% in the experiment on LOX IMVI melanoma. The growth in the experiment with SK-MEL-28 melanoma is 117%; with SK-MEL-2 melanoma, 106%.
Turning to `COc1c(O)cc2oc3cc(O)c(CC=C(C)C)c(O)c3c(=O)c2c1C/C=C(\C)CCC=C(C)C`, the growth was 27.2% in the experiment on K-562 leukemia; 127% with MALME-3M melanoma; 5.81% (active) in the experiment with MDA-MB-231 breast; -22.5% (active) in the experiment on RXF 393 renal; 64.7% in the experiment on SF-268 CNS; 87.2% with SF-295 CNS. Besides, the growth is 93.2% in the experiment on SF-539 CNS; 103% in the experiment on UACC-257 melanoma; 52% with M14 melanoma; 73% in the experiment on HCT-15 colon; 26.7% in the experiment with HT29 colon; 84.6% in the experiment with SNB-75 CNS. In addition, the growth in the experiment on SNB-19 CNS was 80.5%; with U251 CNS, 24.1%; with PC-3 prostate, 19.5%; in the experiment with SK-MEL-5 melanoma, 86.6%; in the experiment with UACC-62 melanoma, 98.9%; in the experiment with LOX IMVI melanoma, -85.8% (active). Further, the growth in the experiment with SK-MEL-28 melanoma was 94.4%; with SK-MEL-2 melanoma, 75.3%.
Regarding `C[N+]1(CCc2ccccc2)CCC(CCC2CC[N+](C)(CCc3ccccc3)CC2)CC1` (stereo not drawn), the growth in the experiment on K-562 leukemia is 129%; with MALME-3M melanoma, 118%; in the experiment with MDA-MB-231 breast, 101%; in the experiment with RXF 393 renal it was 105%; with SF-268 CNS, 102%; with SF-295 CNS, 97.1%. Besides, the growth was 106% in the experiment on SF-539 CNS; 110% with UACC-257 melanoma; 103% with M14 melanoma; 104% in the experiment on HCT-15 colon; 94% in the experiment on HT29 colon; 83.9% with SNB-75 CNS. In addition, the growth in the experiment on SNB-19 CNS was 98.1%; in the experiment on U251 CNS it was 87.9%; with PC-3 prostate, 101%; in the experiment with SK-MEL-5 melanoma, 100%; in the experiment with UACC-62 melanoma, 85.7%; in the experiment on LOX IMVI melanoma, 102%. In addition, the results for the growth with SK-MEL-28 melanoma and in the experiment with SK-MEL-2 melanoma were 111% and 119%, respectively.
Regarding `CC(C)C/C(=N\NC(=O)c1ccncc1)c1cc(Cl)ccc1O`, the growth is 9.61% (active) with K-562 leukemia; 21.7% in the experiment on MALME-3M melanoma; 36.3% in the experiment with MDA-MB-231 breast; 40.2% with RXF 393 renal; 24.9% in the experiment on SF-268 CNS; 19.2% in the experiment on SF-295 CNS. Further, the growth in the experiment on SF-539 CNS is 12%; with UACC-257 melanoma, 6.11% (active); with M14 melanoma, 2.19% (active); in the experiment on HCT-15 colon, 23%; in the experiment on HT29 colon, 31.1%; in the experiment with SNB-75 CNS, 44.7%. The growth in the experiment with SNB-19 CNS is 31.3%; with U251 CNS it was 25.1%; with PC-3 prostate, 22.4%; in the experiment with SK-MEL-5 melanoma it was 0.654% (active); in the experiment on UACC-62 melanoma it was 6.43% (active); in the experiment on LOX IMVI melanoma it was 3.98% (active). The growth in the experiment with SK-MEL-28 melanoma was 40.5%; in the experiment with SK-MEL-2 melanoma, 7.55% (active).
`O=C1Nc2ccc(F)cc2/C1=C/c1nc(-c2ccc(F)cc2)n2ccccc12`: the growth in the experiment on K-562 leukemia is 106%; in the experiment with MALME-3M melanoma it was 91.3%; in the experiment on MDA-MB-231 breast it was 80%; in the experiment on RXF 393 renal, 108%; in the experiment with SF-268 CNS, 81.3%; in the experiment with SF-295 CNS it was 92.1%. For the same compound, the growth in the experiment with SF-539 CNS is 104%; with UACC-257 melanoma, 104%; with M14 melanoma it was 83.2%; in the experiment with HCT-15 colon it was 105%; in the experiment on HT29 colon, 95.6%; with SNB-75 CNS, 93.6%. Moreover, the growth was 105% in the experiment on SNB-19 CNS; 83.5% with U251 CNS; 115% in the experiment with PC-3 prostate; 103% with SK-MEL-5 melanoma; 97% in the experiment with UACC-62 melanoma; 92.9% in the experiment with LOX IMVI melanoma. Also, the growth in the experiment with SK-MEL-28 melanoma was 112%; in the experiment with SK-MEL-2 melanoma, 132%.
As for `COC1CC2CCC(C)C(O)(O2)C(=O)C(=O)N2CCCCC2C(=O)OC(C(C)CC2CCC(O)C(OC)C2)CC(=O)C(C)C=C(C)C(O)C(OC)C(=O)C(C)CC(C)/C=C/C=C/C=C1C` (stereo not drawn), the growth with K-562 leukemia is 70.4%; in the experiment on MALME-3M melanoma it was 21.1%; with MDA-MB-231 breast, 52.4%; with RXF 393 renal it was 20.4%; with SF-268 CNS, 57.2%; in the experiment with SF-295 CNS, 16.6%. Further, the growth in the experiment on SF-539 CNS was 35.8%; in the experiment on UACC-257 melanoma it was 50.8%; in the experiment with M14 melanoma, 48.5%; in the experiment with HCT-15 colon, 46.2%; in the experiment with HT29 colon it was 43.7%; with SNB-75 CNS it was 13.5%. The growth with SNB-19 CNS was 38.1%; in the experiment with U251 CNS it was 35.8%; in the experiment with PC-3 prostate it was 31.3%; in the experiment on UACC-62 melanoma, 36.5%; in the experiment with LOX IMVI melanoma, 39%; in the experiment with SK-MEL-28 melanoma, 54.1%. Besides, in the experiment with SK-MEL-2 melanoma, the growth was 35.9%.
For the compound `COc1ccc(/C=C2\NC(=S)NC2=O)cc1`, the growth in the experiment with K-562 leukemia was 117%; in the experiment on MALME-3M melanoma it was 77.5%; in the experiment on MDA-MB-231 breast, 94.5%; in the experiment on RXF 393 renal, 126%; in the experiment with SF-268 CNS it was 106%; with SF-295 CNS, 119%. The growth with SF-539 CNS was 98.3%; in the experiment with UACC-257 melanoma, 106%; in the experiment on M14 melanoma it was 100%; in the experiment with HCT-15 colon, 93.5%; in the experiment on HT29 colon it was 110%; in the experiment on SNB-75 CNS it was 106%. For the same compound, the growth with SNB-19 CNS was 109%; with U251 CNS it was 102%; with PC-3 prostate, 106%; in the experiment on SK-MEL-5 melanoma, 107%; with UACC-62 melanoma it was 95.3%; with LOX IMVI melanoma it was 112%. Moreover, the growth in the experiment on SK-MEL-28 melanoma was 119%; with SK-MEL-2 melanoma, 109%.
`CCOc1cccc(C2CC(=O)Nc3cc4c(cc32)OCO4)c1` (stereo not drawn): the growth in the experiment on K-562 leukemia is 48.2%; with MALME-3M melanoma, 83.4%; in the experiment on MDA-MB-231 breast, 111%; in the experiment with RXF 393 renal, 78.8%; with SF-268 CNS, 89.4%; with SF-295 CNS, 76%. Also, the growth with SF-539 CNS is 91.7%; in the experiment with UACC-257 melanoma, 94.5%; in the experiment on M14 melanoma, 102%; in the experiment on HCT-15 colon, 77.3%; with HT29 colon, 89.1%; with SNB-75 CNS, 104%. Further, the growth was 100% in the experiment on SNB-19 CNS; 85.1% with U251 CNS; 81.7% in the experiment with PC-3 prostate; 90.9% in the experiment on UACC-62 melanoma; 93.8% in the experiment on LOX IMVI melanoma; 99.9% with SK-MEL-28 melanoma. In addition, the growth with SK-MEL-2 melanoma was 83.1%.
